Source: paper PMC7862700, “An all-to-all approach to the identification of sequence-specific readers for epigenetic DNA modifications on cytosine”

How the values were obtained:
Test in all cases: DAPPL (digital affinity profiling via proximity ligation, sequencing); 10 mM Tris-HCl pH 7.5, 50 mM NaCl, 1 mM DTT, 4% glycerol, room temperature, 30 min; GST-TFs on glutathione beads, 16-mer random dsDNA library, 0.1% formaldehyde crosslink after washing; high values mean tight binding
FLI1 = target: T1, FLI1 (Homo sapiens, UniProt Q01543 1-452); conditions: protein: recombinant; tags: N-terminal GST; dsDNA, one strand shown
T1 sequence: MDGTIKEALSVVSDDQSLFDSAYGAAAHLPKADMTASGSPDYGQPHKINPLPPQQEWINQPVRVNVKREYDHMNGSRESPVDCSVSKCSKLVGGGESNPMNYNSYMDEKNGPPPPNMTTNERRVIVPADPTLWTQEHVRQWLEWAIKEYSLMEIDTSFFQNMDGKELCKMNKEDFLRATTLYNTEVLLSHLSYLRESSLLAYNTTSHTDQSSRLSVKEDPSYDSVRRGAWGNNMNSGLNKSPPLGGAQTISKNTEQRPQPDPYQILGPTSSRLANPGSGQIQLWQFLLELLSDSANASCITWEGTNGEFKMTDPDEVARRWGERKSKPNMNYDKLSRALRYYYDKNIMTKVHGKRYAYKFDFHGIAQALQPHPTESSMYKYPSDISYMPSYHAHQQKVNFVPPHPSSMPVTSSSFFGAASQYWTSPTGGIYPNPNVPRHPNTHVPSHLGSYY
In short: (§1)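 The binding signal reported is, for every hexamer, its read frequency for a factor over its read frequency for the tag-only sample. Reads came from pools of yeast-expressed, GST-fused human transcription factors on glutathione beads, barcoded with DNA and mixed with that sample, which were incubated with 200 nmole of a random double-stranded 16-mer DNA library in Tris/NaCl/DTT/glycerol buffer at room temperature for 30 min. After washing, the pools were crosslinked with 0.1% formaldehyde, proximity-ligated with BsaI/T4 ligase for 1 h at 37 °C, PCR-amplified and sequenced on an Illumina NextSeq500.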

ELK1 = target: T2, ELK1 (Homo sapiens, UniProt P19419 1-428); conditions: protein: recombinant; tags: N-terminal GST; dsDNA, one strand shown
T2 sequence: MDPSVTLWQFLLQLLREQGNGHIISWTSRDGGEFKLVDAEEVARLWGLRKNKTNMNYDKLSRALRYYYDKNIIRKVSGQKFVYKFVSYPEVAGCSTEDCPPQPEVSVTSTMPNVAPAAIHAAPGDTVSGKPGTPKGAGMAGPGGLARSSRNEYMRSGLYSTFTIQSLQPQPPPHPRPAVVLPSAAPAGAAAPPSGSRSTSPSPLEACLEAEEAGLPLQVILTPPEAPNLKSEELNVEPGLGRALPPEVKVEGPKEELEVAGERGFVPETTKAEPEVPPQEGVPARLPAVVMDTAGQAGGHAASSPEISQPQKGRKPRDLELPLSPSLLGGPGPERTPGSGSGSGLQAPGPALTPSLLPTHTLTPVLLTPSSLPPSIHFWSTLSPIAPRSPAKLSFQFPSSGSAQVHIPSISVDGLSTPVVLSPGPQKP
In short: as §1

GABPA = target: T3, GABPA (Homo sapiens, UniProt Q06546 1-454); conditions: protein: recombinant; tags: N-terminal GST; dsDNA, one strand shown
T3 sequence: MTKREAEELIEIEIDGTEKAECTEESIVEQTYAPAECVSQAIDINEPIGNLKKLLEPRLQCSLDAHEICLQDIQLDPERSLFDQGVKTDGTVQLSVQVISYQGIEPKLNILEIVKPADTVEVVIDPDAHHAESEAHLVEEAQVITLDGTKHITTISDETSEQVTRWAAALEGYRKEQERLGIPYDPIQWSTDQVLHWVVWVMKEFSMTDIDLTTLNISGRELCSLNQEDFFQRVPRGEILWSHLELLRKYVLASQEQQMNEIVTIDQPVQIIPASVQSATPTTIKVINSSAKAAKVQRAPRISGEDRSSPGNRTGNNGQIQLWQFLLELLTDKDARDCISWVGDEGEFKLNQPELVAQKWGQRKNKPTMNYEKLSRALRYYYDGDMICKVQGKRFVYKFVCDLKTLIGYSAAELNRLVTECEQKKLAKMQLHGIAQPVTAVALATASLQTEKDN
In short: as §1

ERG = target: T4, ERG (Homo sapiens, UniProt P11308 1-479); conditions: protein: recombinant; tags: N-terminal GST; dsDNA, one strand shown
T4 sequence: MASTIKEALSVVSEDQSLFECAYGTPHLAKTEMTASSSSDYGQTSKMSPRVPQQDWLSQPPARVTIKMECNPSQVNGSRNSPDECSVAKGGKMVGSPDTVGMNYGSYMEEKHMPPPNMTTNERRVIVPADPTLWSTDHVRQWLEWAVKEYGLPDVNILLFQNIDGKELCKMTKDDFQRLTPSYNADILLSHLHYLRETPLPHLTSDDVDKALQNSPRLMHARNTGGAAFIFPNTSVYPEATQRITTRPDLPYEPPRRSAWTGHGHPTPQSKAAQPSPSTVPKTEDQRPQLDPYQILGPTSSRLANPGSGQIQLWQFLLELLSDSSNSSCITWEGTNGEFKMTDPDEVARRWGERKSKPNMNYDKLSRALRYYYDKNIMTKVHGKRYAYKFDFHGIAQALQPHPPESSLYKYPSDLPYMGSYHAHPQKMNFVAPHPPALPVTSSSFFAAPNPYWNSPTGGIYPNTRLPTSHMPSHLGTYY
In short: as §1

ELF1 = ELF1 (Homo sapiens, UniProt P32519 1-619); conditions: protein: recombinant; tags: N-terminal GST; dsDNA, one strand shown
In short: as §1

SPI1 = SPI1 (Homo sapiens, UniProt P17947 1-270); conditions: protein: recombinant; tags: N-terminal GST; dsDNA, one strand shown
In short: as §1

ETV5 = ETV5 (Homo sapiens, UniProt P41161 1-510); conditions: protein: recombinant; tags: N-terminal GST; dsDNA, one strand shown
In short: as §1

HSF1 = HSF1 (Homo sapiens, UniProt Q00613 1-529); conditions: protein: recombinant; tags: N-terminal GST; chain copies: 3; dsDNA, one strand shown
In short: as §1

SPIC = target: T5, SPIC (Homo sapiens, UniProt Q8N5J4 1-248); conditions: protein: recombinant; tags: N-terminal GST; dsDNA, one strand shown
T5 sequence: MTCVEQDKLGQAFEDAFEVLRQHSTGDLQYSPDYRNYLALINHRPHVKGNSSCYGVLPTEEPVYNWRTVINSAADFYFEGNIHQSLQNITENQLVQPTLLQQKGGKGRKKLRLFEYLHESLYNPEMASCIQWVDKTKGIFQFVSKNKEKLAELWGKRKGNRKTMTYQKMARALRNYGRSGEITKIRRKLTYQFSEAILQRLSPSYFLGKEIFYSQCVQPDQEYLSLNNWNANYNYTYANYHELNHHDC
In short: as §1

ELF4 = ELF4 (Homo sapiens, UniProt Q99607 1-663); conditions: protein: recombinant; tags: N-terminal GST; dsDNA, one strand shown
In short: as §1

ELK4 = target: T6, ELK4 (Homo sapiens, UniProt P28324-2 1-405); conditions: protein: recombinant; tags: N-terminal GST; dsDNA, one strand shown
T6 sequence: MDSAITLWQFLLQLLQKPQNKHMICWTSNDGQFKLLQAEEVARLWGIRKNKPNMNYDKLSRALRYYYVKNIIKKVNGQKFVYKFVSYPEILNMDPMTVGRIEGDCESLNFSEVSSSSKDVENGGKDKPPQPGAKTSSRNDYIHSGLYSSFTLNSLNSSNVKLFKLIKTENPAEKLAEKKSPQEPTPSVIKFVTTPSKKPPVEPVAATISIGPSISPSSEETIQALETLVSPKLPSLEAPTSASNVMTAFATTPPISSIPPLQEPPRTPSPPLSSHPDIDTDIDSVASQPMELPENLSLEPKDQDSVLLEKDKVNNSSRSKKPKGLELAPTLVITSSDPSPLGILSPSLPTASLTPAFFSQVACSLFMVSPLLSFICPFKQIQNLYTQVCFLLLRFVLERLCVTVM
In short: as §1

ETV2 = target: T7, ETV2 (Homo sapiens, UniProt O00321 1-342); conditions: protein: recombinant; tags: N-terminal GST; dsDNA, one strand shown
T7 sequence: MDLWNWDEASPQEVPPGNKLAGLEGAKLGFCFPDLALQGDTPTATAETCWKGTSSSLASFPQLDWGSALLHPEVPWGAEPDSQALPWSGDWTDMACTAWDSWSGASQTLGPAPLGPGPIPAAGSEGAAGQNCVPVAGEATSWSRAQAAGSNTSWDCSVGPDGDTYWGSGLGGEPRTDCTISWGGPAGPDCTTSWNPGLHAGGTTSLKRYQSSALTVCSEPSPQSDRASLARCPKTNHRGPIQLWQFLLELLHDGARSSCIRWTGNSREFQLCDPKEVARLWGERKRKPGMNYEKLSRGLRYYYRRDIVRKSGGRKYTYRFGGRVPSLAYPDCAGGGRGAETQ
In short: as §1

ETV1 = ETV1 (Homo sapiens, UniProt P50549 1-477); conditions: protein: recombinant; tags: N-terminal GST; dsDNA, one strand shown
In short: as §1

ETV5, sequence (P41161 whole entry): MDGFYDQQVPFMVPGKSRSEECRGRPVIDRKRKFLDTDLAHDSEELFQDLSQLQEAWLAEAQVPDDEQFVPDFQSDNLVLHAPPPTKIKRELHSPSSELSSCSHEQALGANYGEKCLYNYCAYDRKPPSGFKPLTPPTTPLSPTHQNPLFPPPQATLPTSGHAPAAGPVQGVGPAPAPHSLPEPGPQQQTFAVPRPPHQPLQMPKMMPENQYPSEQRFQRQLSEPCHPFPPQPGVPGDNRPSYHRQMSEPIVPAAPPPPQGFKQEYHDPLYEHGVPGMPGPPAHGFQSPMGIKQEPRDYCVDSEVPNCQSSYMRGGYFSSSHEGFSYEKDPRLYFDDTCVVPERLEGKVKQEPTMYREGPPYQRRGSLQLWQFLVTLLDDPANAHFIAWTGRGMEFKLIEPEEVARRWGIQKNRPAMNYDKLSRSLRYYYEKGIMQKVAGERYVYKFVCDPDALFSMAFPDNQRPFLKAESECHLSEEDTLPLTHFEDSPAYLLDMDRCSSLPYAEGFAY
HSF1, sequence (Q00613 whole entry): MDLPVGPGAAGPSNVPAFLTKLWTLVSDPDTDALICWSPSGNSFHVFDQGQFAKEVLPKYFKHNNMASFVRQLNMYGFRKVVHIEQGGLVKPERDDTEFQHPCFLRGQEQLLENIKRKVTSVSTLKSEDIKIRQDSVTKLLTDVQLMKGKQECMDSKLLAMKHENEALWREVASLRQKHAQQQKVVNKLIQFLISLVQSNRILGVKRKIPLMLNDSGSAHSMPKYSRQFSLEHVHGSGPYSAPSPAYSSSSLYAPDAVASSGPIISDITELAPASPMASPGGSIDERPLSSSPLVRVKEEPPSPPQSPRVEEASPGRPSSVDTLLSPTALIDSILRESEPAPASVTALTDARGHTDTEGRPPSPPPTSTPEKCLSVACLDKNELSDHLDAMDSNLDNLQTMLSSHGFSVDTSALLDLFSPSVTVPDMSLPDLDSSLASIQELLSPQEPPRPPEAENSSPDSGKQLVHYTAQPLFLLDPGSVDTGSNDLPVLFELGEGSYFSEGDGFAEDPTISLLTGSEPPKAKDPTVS
ELF4, sequence (Q99607 whole entry): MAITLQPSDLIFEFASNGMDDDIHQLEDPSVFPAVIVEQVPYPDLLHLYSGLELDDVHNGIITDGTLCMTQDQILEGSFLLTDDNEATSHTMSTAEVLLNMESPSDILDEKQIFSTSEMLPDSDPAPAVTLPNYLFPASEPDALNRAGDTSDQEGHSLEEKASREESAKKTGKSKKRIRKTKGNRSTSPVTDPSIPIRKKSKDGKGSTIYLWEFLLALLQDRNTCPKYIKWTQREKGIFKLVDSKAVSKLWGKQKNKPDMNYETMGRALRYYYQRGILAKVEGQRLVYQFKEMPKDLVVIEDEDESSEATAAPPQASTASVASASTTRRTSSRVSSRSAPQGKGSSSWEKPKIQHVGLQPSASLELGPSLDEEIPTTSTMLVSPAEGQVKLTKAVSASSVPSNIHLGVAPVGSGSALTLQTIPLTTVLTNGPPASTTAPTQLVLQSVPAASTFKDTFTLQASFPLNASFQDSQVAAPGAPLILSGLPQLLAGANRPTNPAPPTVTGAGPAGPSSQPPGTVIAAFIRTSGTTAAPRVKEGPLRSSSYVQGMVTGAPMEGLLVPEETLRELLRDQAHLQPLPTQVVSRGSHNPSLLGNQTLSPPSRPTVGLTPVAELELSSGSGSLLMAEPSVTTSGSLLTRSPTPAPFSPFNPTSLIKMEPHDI
ETV1, sequence (P50549 whole entry): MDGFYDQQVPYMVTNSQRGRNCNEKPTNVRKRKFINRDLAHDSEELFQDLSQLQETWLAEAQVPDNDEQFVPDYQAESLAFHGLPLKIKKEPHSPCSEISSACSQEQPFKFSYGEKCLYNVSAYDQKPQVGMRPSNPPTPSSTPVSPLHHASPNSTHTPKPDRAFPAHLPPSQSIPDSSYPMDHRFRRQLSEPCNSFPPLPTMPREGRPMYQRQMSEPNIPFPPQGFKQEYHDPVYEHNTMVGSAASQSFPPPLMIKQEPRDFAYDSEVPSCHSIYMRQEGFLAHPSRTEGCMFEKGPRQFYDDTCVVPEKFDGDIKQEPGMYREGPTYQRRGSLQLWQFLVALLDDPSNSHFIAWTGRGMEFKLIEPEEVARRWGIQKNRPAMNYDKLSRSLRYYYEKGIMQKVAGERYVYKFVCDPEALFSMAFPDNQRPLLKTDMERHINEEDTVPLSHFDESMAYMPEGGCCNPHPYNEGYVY
ELF1, sequence (P32519 whole entry): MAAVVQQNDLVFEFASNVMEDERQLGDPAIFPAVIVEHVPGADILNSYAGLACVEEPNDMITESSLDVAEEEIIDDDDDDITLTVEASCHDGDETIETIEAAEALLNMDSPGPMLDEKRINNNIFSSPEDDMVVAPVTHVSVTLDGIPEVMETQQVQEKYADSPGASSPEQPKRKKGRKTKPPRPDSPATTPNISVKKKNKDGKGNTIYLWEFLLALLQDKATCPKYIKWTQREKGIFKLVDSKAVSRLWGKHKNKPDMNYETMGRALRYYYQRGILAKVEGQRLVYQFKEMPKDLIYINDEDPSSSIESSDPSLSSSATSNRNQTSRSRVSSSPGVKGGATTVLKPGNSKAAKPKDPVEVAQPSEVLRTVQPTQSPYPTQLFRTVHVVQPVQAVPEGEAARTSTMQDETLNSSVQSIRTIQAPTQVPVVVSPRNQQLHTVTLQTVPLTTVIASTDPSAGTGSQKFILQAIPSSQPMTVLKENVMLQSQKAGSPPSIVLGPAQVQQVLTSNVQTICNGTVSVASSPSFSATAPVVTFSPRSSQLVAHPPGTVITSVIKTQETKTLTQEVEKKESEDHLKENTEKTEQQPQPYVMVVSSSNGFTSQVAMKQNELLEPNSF

CAGATG
binding signal (FLI1): 1.05 fold enrichment (6-mer frequency, TF over GST control)
binding signal (ELK1): 1.09 fold enrichment (6-mer frequency, TF over GST control)
binding signal (GABPA): 1.04 fold enrichment (6-mer frequency, TF over GST control)
binding signal (ERG): 1.09 fold enrichment (6-mer frequency, TF over GST control)
binding signal (ELF1): 1.08 fold enrichment (6-mer frequency, TF over GST control)
binding signal (SPI1): 1 fold enrichment (6-mer frequency, TF over GST control)
binding signal (ETV5): 1.01 fold enrichment (6-mer frequency, TF over GST control)
binding signal (HSF1): 1.01 fold enrichment (6-mer frequency, TF over GST control)
binding signal (SPIC): 1.12 fold enrichment (6-mer frequency, TF over GST control)
binding signal (ELF4): 1.02 fold enrichment (6-mer frequency, TF over GST control)
binding signal (ELK4): 1.06 fold enrichment (6-mer frequency, TF over GST control)
binding signal (ETV2): 1.01 fold enrichment (6-mer frequency, TF over GST control)
binding signal (ETV1): 1.01 fold enrichment (6-mer frequency, TF over GST control)
